ATXN viability: Viability Counterscreen for Primary qHTS for Inhibitors of ATXN expression; AID 651635, 2014; S2 cells (HEK-293 line with an ATXN2-luciferase reporter) viability, CellTiter-Fluor protease fluorescence, 24 h; Potency, µM (top dose mostly 56.7 µM), hits mostly cytotoxic; 0.49% of 400,000 active; further: nearly all actives have a fitted effect of over 40% in size
ATXN2 expr inh: Primary qHTS for Inhibitors of ATXN expression; HEK-293 ATXN2-luciferase reporter, luminescence, 24 h; Potency, µM (series often up to 57 µM), hits mostly inhibitors; 0.72% of 360,000 active; AID 1745845, 2022; further: nearly all actives have a fitted effect of over 55% in size
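qHTS (up to 57 uM final) was run with 24 h compound exposure of reporter cells at 37 °C. Each well was multiplexed: SteadyGlo luminescence measured ATXN2-luciferase expression after a fluorogenic Gly-Phe-AFC viability readout (25 uM final).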
TGFb inhibitor: qHTS for Inhibitors of TGF-b. HepG2 CAGA-GFP TGF-b/SMAD3 reporter, GFP fluorescence, 18 h; TGF-beta stimulated, 500 pg/mL final. 1.2% of 410,000 active. Potency, µM (highest dose often 46.1 µM), most hits filed as inhibitors; further: nearly all actives have a fitted effect of over 65% in size
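Per well, imaged GFP fluorescence of HEPG2 CAGA-GFP cells gives the signal; cells get compound, then TGF-beta (500 pg/mL final), 18 h at 37 degrees C; %Activity versus -TGF-beta and +DMSO controls.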
uPA surface inh: qHTS for Inhibitors of Cell Surface uPA Generation. 0.31% of 330,000 active. Potency, µM (highest dose often 38.3 µM), usual class: inhibitors. cell surface uPA generation assay, qHTS. AID 540303, 2011; active means well fitted inhibition curve with a large enough effect; inconclusive means small, poorly fitted or top-dose-only effect; inactive means no such curve, though single readings can be large or run the other way; tested in mouse RAW 264.7 cells; further: nearly all actives have a fitted effect of over 55% in size
Giardia killer: Small Molecules that selectively kill Giardia lamblia: qHTS | activity change, % at 7.66 µM, hits read low | 0.15% of 340,000 active | Giardia lamblia trophozoite viability; in the data active means activity change below about -80%; inconclusive means between about -30% and that limit;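 further: parasites exposed to compound for two days anaerobically before the ATP read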
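Giardia lamblia trophozoites (100 cells/well) were incubated with compounds for 48 h at 37 deg C under anaerobic conditions. Viability was read as ATP content by one-step luminescence after 15-30 min at room temperature.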
HepG2 viability: qHTS for Inhibitors of TGF-b: Cytotox Counterscreen; HepG2 CAGA-GFP viability, ATP luminescence, 18 h; Potency, µM (doses to about 46.1 µM), usual class: cytotoxic; 0.76% of 410,000 active
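HepG2 CAGA-GFP cells (1000/well, DMEM with 1% FBS) received compound, then TGF-beta at 500 pg/mL final, and were incubated 18 hours at 37 degrees C. Viability was read by CellTiter-Glo luminescence. Media-only wells were set as complete cell-killing and DMSO as no toxicity.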
Numbers stand for hits; n = inactive; u = inconclusive; x = not tested or not shown; ! = not confirmed by another sample. Most compounds without a hit are left out; they make up all but 2.6% or so of the library. Unless noted, the call rests on the fitted dose curve; in most records, active means well fitted curve in the direction sought with a large enough effect; inconclusive means small, poorly fitted or top-dose-only effect, or another doubt; inactive means no such curve, though single readings can be large; an effect the other way counts as inactive or inconclusive.

SMILES | ATXN viability | ATXN2 expr inh | TGFb inhibitor | uPA surface inh | Giardia killer | HepG2 viability
O=[N+]([O-])c1ccc(-c2nc(C(Cl)Cl)c3ccccc3n2)cc1 | u | 3.98µM | n | n | -90.6 | n
COc1ccc(C(=O)Nc2ccccc2C(=O)N/N=C/c2ccncc2)cc1OC | n | n | n | n | u | 13µM
Cc1cnc(C=NNC(N)=S)c2cccc(N)c12 | u | u | 10µM | n | n | n
O=C1CC(c2ccc3c(c2)OCCO3)Oc2ccc([N+](=O)[O-])cc21 (stereo not drawn) | n | x | u | 10µM | u | n
O=C(C[n+]1cccc2cc(Cl)ccc21)c1cccc([N+](=O)[O-])c1 | x | x | n | x | x | n
CCN(CC)C(=O)c1ccc2c(c1)N(Cc1c(F)cccc1Cl)C(=O)c1ccccc1S2 | n | u | 16µM | x | x | n
Cc1ccc(OCCN2C(=O)C(=O)c3cc(C)ccc32)cc1 | u | n | n | u | n | n
COc1cc2c(NC3CCN(C(C)C)CC3)nc(N3CCCN(C)CC3)nc2cc1OCCOCCN1CCCC1 | x | x | u | x | x | n
CN(Cc1nc2ccccc2[nH]1)C(=O)C1CCC(=O)N(CCc2cccc(F)c2)C1 (stereo not drawn) | n | n | n | n | n | n
COc1ccc(NC(=O)C(Cc2cc(C)cc(C)c2)C(C)C(=O)O)cc1 (stereo not drawn) | n | n | n | n | n | n
O=[N+]([O-])c1ccc(-n2nnnc2-c2ccccc2)cc1 | n | x | n | n | n | n
O=C(N/N=C\c1ccc([N+](=O)[O-])o1)C1COc2ccccc2O1 (stereo not drawn) | n | n | 15.8µM | n | -82.4 | n
COc1ccccc1N1CCN(c2cc(=O)n(Cc3ccc(F)cc3)c(=O)[nH]2)CC1 | u | n | n | 2.8µM | n | n
[O-]/[N+](=C\c1ccccc1)[C@@H]1CCCC[C@@H]1/[N+]([O-])=C/c1ccccc1 | n | n | n | n | n | n
CC(C)(C)OC(=O)N1C2C=CC1C1=COCCN1C2=O (stereo not drawn) | x | x | n | x | n | n
CC1(C)SC(=S)N(/N=C/c2ccccc2)C1N(O)C(=O)Nc1ccc([N+](=O)[O-])cc1 (stereo not drawn) | n | n | u | n | n | 11.2µM
Cc1ccc(NC(=O)c2ccc(NCCc3ccccc3)c([N+](=O)[O-])c2)cc1F | u | n | n | n | n | n
Cc1ccc(C(NC(=O)C2CCN(Cc3ccc(Cl)c(Cl)c3)CC2)c2ccccn2)cc1 (stereo not drawn) | n | u | n | x | x | n
FC(F)(F)c1cc(CCN2CCNC[C@@H]2CC2CCCCC2)cc(C(F)(F)F)c1 | x | 22µM | u | n | n | n
Cc1cc(Cl)ccc1NC(=O)CN1C(=O)COc2ccc(S(=O)(=O)Nc3ccccc3)cc21 | u | n | 14µM | x | x | n
CCn1cnc2cc(NCc3ccc(OC)cc3)ccc21 | n | n | n | x | n | n
CN(Cc1ccccc1)CC(O)COc1ccc(CNCc2cccnc2)cc1 (stereo not drawn) | n | x | n | u | n | n
Cc1cc(C)nc(NC(=O)c2ccc([N+](=O)[O-])o2)n1 | u | n | u | n | u | n
COc1ccc(CC(N)c2csc(NC(=O)c3ccccc3)n2)cc1 (stereo not drawn) | u | n | n | x | x | n
CCN(c1ccccc1)S(=O)(=O)c1ccc(C(=O)N(CCCN(C)C)c2nc3cc4c(cc3s2)OCO4)cc1 | n | u | 22.4µM | u | n | n
SMILES | ATXN viability | ATXN2 expr inh | TGFb inhibitor | uPA surface inh | Giardia killer | HepG2 viability
COC(=O)C1=C(C)N(Cc2ccccc2)C(=NCCc2c[nH]c3ccccc23)N[C@H]1c1cccc(F)c1 | 22µM | u | u | n | n | n
Cc1cccc(-n2nc([N+](=O)[O-])c(=NCc3cccnc3)n2O)c1 | n | n | u | n | -87.5 | n
Cc1cccc(OCCCCn2c(C3CC(=O)N(c4ccc(C)cc4C)C3)nc3ccccc32)c1 (stereo not drawn) | u | u | 10µM | x | x | n
Cc1nc([N+](=O)[O-])cn1-c1ccc([N+](=O)[O-])cc1 | n | n | x | x | x | x
CN1C(=O)/C(=C/c2cc(N=Nc3ccccc3)ccc2O)SC1=S | 28.2µM | u | u | n | n | n
Cc1ccc(S(=O)(=O)O/N=C2\CCCc3ccccc32)cc1 | n | n | n | n | n | n
O=C(NCCCN1CCOCC1)c1ccc(/C=C2\Oc3ccccc3N(Cc3ccccc3F)C2=O)cc1 | u | x | n | n | n | n
C=C(C(=O)O)c1ccc2ccccc2c1 | x | x | n | x | x | n
Cc1ccc(S(=O)(=O)Nc2cccc(C(=O)NCc3cccnc3)c2)cc1F | n | n | u | 3.2µM | n | n
COc1ccc(F)c(CN2CCOc3ccc(CN4CCC(O)(c5cccnc5)CC4)cc3C2)c1 | n | x | x | x | x | x
Cc1cc(N2CCN(C)CC2)nc2ccc(NC(=S)N3CCN(c4ccc(Cl)cc4)CC3)cc12 | n | n | n | n | u | n
O=C1CSC2(C(=O)N(Cc3ccccc3F)c3ccccc32)N1c1cccc(C(F)(F)F)c1 (stereo not drawn) | n | u | 11.2µM | x | x | n
C=CCn1c(COc2cccc(C)c2C)nnc1SCC(=O)N1CCN(c2ccccc2)CC1 | n | u | 4.47µM | n | n | n
CC(NC(=O)C12CC3CC(CC(C3)C1)C2)C(=O)NN=Cc1ccc([N+](=O)[O-])o1 (stereo not drawn) | u | u | u | n | -93.0 | n
O=S(=O)(c1ccc(OCC(O)CNC23CC4CC(CC(C4)C2)C3)c(Cl)c1)N1CCOCC1 (stereo not drawn) | u | u | u | n | n | 12.6µM
CC(C)Cc1nc2cc(NS(=O)(=O)N(C)C)cc(C(=O)N3CC4(C)CC3CC(C)(C)C4)c2n1C (stereo not drawn) | n | x | x | x | x | x
C#Cc1cccc(Nc2ncnc3cc(OCCOC)c(OCCO)cc23)c1 | x | n | x | x | x | x
COc1ccccc1NC(=O)N1CCN(c2ccc3nnc(-c4ccc(F)cc4)n3n2)CC1 | x | 18µM! | u | n | n | n
Cc1nnc(N2C(=O)c3cccc4c([N+](=O)[O-])ccc(c34)C2=O)s1 | n | x | u | 10µM | n | n
Cc1ccc(Cn2ccsc2=NC(=O)CCl)cc1 | 0.79µM | u | u | 2µM | n | n
Cc1oc(-c2cccc(NC(=O)C3CCCN(C)C3)c2)nc1CNC(=O)c1coc2c1C(=O)CCC2 (stereo not drawn) | n | x | x | x | x | x
CC(=O)Nc1ccc(Oc2sc(C(=O)c3ccccc3)c(N)c2C#N)cc1 | n | n | 10µM | n | n | n
CCCCCCNc1ccc(/C=C/c2ccnc3ccccc23)cc1 | x | x | u | x | x | n
O=C(C[C@@H]1C[C@H]2c3cc(NC(=O)C4CCC4)ccc3O[C@H]2[C@@H](CO)O1)NCc1ccc(-c2ccccc2)cc1 | u | u | u | x | x | 16µM
CN(C)CCNC(=O)c1cccc2nc3c(ccc4ccccc43)nc12 | u | n | u | n | n | n
CC(C)c1nc(SCC(=O)N2CCCCCC2)c2c(=O)n(C)c(=O)n(C)c2n1 | u | n | n | n | n | n
O=C(CSc1cccc2cccnc12)N1CCCC1 | u | u | u | n | n | 16µM
